Test results published in PMC7862700, “An all-to-all approach to the identification of sequence-specific readers for epigenetic DNA modifications on cytosine”.

Columns and labels:
Assay in all cases: DAPPL (digital affinity profiling via proximity ligation, sequencing); 10 mM Tris-HCl pH 7.5, 50 mM NaCl, 1 mM DTT, 4% glycerol, room temperature, 30 min; GST-TFs on glutathione beads, 16-mer random dsDNA library, 0.1% formaldehyde crosslink after washing; high values mean tight binding
Conditions in all cases: protein: recombinant; tags: N-terminal GST; dsDNA, one strand shown
GABPA = molecular target: T1, GABPA (Homo sapiens, UniProt Q06546 1-454)
T1 sequence: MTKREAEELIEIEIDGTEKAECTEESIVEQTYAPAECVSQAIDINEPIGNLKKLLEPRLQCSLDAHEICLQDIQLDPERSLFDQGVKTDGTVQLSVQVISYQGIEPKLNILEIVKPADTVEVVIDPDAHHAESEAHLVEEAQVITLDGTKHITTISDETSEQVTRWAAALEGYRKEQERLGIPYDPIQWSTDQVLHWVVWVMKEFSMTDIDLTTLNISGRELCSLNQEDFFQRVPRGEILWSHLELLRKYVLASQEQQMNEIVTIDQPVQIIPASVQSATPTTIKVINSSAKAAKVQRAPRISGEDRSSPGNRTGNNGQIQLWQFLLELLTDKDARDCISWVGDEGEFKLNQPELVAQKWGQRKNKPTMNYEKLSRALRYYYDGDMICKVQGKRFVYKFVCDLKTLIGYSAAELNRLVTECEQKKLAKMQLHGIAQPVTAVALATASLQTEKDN
Outline: (§1)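 Pools were built from human transcription factors expressed in yeast as GST fusions, captured on glutathione beads and DNA-barcoded, along with a tag-only sample. Incubation with 200 nmole of a 16-mer random double-stranded DNA library lasted 30 min at room temperature in Tris/NaCl/DTT/glycerol buffer, and was followed by washing, 0.1% formaldehyde crosslinking, proximity ligation, PCR amplification and Illumina NextSeq500 sequencing. Binding signal is the quotient of each hexamer's read frequency for a factor and its frequency for the tag-only sample.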

ELF1 = ELF1 (Homo sapiens, UniProt P32519 1-619)
ELF1, sequence (P32519 whole entry): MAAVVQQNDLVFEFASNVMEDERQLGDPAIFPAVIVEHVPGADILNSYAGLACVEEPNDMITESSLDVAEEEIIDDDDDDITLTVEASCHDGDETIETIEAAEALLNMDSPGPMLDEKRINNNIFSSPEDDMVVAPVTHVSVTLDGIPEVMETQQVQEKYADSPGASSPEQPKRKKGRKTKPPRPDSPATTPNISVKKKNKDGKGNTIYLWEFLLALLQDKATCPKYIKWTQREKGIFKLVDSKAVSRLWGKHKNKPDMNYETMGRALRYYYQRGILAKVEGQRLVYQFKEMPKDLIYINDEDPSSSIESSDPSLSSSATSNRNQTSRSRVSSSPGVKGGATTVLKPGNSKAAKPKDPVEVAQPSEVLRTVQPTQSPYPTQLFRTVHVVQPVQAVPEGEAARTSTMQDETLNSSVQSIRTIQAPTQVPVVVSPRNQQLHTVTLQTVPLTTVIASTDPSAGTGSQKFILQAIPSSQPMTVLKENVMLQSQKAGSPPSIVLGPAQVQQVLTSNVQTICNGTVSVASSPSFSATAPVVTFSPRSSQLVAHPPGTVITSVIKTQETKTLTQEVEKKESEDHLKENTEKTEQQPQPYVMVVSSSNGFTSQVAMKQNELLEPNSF
Outline: as §1

EHF = molecular target: T2, EHF (Homo sapiens, UniProt Q9NZC4 1-300)
T2 sequence: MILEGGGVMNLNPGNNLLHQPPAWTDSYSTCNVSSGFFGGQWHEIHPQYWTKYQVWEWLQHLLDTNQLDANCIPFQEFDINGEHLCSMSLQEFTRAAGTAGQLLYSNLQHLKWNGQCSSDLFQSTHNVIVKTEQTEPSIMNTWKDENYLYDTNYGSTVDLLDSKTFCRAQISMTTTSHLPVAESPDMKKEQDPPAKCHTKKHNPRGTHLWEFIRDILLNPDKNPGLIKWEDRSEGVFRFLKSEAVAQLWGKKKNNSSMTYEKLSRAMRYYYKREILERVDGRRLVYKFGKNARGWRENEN
Outline: as §1

SPI1 = SPI1 (Homo sapiens, UniProt P17947 1-270)
Outline: as §1

SPIB = SPIB (Homo sapiens, UniProt Q01892 1-262)
SPIB, sequence (Q01892 whole entry): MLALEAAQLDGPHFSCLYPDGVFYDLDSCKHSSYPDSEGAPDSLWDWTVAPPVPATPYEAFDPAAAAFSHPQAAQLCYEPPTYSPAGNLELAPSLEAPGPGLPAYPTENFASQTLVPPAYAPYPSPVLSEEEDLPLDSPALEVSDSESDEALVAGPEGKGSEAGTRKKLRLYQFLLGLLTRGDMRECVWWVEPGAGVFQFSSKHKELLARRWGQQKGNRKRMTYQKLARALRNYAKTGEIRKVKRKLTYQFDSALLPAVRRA
Outline: as §1

FEV = molecular target: T3, FEV (Homo sapiens, UniProt Q99581 1-238)
T3 sequence: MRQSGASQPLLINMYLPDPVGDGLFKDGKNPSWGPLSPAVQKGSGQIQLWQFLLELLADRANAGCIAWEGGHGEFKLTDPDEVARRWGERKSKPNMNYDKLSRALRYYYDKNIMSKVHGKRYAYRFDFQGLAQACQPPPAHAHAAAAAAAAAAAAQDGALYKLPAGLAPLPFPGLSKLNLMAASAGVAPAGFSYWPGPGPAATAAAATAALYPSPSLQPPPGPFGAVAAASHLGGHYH
Outline: as §1

ETV5 = ETV5 (Homo sapiens, UniProt P41161 1-510)
ETV5, sequence (P41161 whole entry): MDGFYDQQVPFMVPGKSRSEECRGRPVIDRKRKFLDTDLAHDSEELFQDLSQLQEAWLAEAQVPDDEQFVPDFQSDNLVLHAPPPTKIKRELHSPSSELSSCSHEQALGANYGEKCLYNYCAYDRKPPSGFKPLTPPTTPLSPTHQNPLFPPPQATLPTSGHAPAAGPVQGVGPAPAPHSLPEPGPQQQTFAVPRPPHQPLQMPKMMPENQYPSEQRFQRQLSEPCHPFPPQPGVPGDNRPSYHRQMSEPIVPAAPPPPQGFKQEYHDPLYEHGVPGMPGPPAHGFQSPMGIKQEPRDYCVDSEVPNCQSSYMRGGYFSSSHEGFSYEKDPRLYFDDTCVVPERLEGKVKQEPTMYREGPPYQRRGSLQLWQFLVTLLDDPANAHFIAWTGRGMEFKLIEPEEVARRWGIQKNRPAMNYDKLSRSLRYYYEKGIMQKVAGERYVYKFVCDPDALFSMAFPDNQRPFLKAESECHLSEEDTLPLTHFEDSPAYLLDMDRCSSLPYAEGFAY
Outline: as §1

ELF3 = molecular target: T4, ELF3 (Homo sapiens, UniProt P78545 1-371)
T4 sequence: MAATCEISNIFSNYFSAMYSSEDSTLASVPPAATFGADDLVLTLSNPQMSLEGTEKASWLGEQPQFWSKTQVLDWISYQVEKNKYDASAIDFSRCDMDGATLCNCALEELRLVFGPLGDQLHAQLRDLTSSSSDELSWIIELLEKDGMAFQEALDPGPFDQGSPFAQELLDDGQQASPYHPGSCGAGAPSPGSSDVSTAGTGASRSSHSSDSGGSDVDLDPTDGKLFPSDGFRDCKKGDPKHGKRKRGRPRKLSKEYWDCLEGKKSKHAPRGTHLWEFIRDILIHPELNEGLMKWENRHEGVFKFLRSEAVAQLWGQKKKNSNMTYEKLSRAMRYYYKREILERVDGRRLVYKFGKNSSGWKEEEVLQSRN
Outline: as §1

SPDEF = molecular target: T5, SPDEF (Homo sapiens, UniProt O95238 1-335)
T5 sequence: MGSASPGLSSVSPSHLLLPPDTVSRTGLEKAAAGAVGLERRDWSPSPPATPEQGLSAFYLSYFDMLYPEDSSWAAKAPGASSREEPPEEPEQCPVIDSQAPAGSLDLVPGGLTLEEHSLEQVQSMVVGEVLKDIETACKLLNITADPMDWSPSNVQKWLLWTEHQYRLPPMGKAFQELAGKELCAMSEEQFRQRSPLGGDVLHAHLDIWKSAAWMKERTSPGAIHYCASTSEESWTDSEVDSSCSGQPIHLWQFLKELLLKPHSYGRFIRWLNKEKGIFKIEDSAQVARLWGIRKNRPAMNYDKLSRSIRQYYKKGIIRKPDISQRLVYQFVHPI
Outline: as §1

ETV7 = molecular target: T6, ETV7 (Homo sapiens, UniProt Q9Y603 1-341)
T6 sequence: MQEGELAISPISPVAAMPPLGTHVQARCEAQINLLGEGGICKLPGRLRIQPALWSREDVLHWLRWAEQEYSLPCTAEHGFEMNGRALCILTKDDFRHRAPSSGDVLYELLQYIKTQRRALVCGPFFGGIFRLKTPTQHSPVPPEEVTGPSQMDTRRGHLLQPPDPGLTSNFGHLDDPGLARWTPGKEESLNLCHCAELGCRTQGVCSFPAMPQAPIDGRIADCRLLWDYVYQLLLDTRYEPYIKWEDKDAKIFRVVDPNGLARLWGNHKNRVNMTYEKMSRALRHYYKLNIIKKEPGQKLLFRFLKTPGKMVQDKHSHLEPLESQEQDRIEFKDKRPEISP
Outline: as §1

ETV6 = ETV6 (Homo sapiens, UniProt P41212 1-452)
ETV6, sequence (P41212 whole entry): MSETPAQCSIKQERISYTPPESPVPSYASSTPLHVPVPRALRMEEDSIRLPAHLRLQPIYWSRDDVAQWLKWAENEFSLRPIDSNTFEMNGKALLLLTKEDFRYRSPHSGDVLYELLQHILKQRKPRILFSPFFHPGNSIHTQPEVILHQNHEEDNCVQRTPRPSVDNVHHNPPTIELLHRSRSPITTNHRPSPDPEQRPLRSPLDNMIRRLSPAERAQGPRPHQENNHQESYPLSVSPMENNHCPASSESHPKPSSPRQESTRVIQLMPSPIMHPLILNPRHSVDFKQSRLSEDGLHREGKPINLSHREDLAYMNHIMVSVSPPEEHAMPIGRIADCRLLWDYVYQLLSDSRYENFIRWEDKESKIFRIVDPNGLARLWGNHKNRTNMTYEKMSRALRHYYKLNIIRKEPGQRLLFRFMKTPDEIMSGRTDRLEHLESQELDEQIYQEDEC
Outline: as §1

ELF4 = ELF4 (Homo sapiens, UniProt Q99607 1-663)
ELF4, sequence (Q99607 whole entry): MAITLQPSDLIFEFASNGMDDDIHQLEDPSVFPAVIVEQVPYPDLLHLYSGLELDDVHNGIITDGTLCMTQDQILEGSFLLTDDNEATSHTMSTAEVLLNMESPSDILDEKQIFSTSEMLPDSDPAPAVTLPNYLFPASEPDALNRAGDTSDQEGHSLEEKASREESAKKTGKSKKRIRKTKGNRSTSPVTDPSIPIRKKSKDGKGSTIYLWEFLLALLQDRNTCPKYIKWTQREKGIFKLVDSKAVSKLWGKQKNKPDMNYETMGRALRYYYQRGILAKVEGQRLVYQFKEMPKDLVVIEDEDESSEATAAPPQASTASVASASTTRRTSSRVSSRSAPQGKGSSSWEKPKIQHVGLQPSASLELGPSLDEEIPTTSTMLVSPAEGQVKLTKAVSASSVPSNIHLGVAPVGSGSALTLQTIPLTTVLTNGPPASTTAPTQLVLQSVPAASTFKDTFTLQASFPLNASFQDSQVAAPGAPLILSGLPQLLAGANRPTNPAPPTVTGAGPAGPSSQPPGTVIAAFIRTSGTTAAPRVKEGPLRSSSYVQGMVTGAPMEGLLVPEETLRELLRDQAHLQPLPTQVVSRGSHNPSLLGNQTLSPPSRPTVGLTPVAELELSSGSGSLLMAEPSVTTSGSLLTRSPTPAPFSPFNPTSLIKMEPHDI
Outline: as §1

Sequence | binding signal (GABPA) | binding signal (ELF1) | binding signal (EHF) | binding signal (SPI1) | binding signal (SPIB) | binding signal (FEV) | binding signal (ETV5) | binding signal (ELF3) | binding signal (SPDEF) | binding signal (ETV7) | binding signal (ETV6) | binding signal (ELF4)
CGGTTA | 1.01 fold enrichment (6-mer frequency, TF over GST control) | 1 fold enrichment (6-mer frequency, TF over GST control) | 1.02 fold enrichment (6-mer frequency, TF over GST control) | 1 fold enrichment (6-mer frequency, TF over GST control) | 1.02 fold enrichment (6-mer frequency, TF over GST control) | 1.04 fold enrichment (6-mer frequency, TF over GST control) | 1.05 fold enrichment (6-mer frequency, TF over GST control) | 1 fold enrichment (6-mer frequency, TF over GST control) | 1.15 fold enrichment (6-mer frequency, TF over GST control) | 1 fold enrichment (6-mer frequency, TF over GST control) | 1.09 fold enrichment (6-mer frequency, TF over GST control) | 
ACAAGA |  |  |  |  |  |  | 1.03 fold enrichment (6-mer frequency, TF over GST control) | 1.1 fold enrichment (6-mer frequency, TF over GST control) |  | 1.02 fold enrichment (6-mer frequency, TF over GST control) |  | 1.03 fold enrichment (6-mer frequency, TF over GST control)
